In PubChem BioAssay (NCI) one finds growth data, which are given here for 5 molecules.

About 83,000 compounds went through this panel and 20% of them were active in at least one assay; those are over-represented in the sample as a whole.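 Results are percent growth after 48 hours of single-concentration exposure. 100 means growth as in untreated cells, lower positive values show inhibition; negative values down to -100 show cell death.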 Activity calls are given as the source filed them. The calls were made as follows: active = growth percent below 10; inactive = the rest.

Test systems include NCI-H23 lung; NCI-H226 lung; NCI-H322M lung; HOP-62 NSCLC; NCI-H460 lung; HOP-92 NSCLC; NCI-H522 lung; A549/ATCC NSCLC; 786-0 renal; COLO 205 colon; DU-145 prostate; K-562 leukemia; MALME-3M melanoma; MDA-MB-231 breast; SF-268 CNS; SF-295 CNS; SF-539 CNS; UACC-257 melanoma; M14 melanoma.
Common to all, as to experiment: NCI-60 one-dose screen, 48 h (100 = growth as untreated, 0 = no growth, -100 = all killed)
Holding throughout (conditions): 10 µM

In the case of `CC(C)c1ccc(C(=O)Nc2sc3c(c2C(N)=O)CCC(=O)C3=O)cc1`, the growth was 81.3% (inactive) in the assay on NCI-H23 lung; 86.6% (inactive) with NCI-H226 lung; 104% (inactive) in the assay on NCI-H322M lung; 102% (inactive) in the assay with HOP-62 NSCLC; 97.5% (inactive) in the assay with NCI-H460 lung; 127% (inactive) in the assay on HOP-92 NSCLC. Further, the growth is 84% (inactive) in the assay with NCI-H522 lung; 99.4% (inactive) with A549/ATCC NSCLC; 113% (inactive) in the assay with 786-0 renal; 104% (inactive) in the assay on COLO 205 colon; 103% (inactive) with DU-145 prostate; 77.4% (inactive) in the assay on K-562 leukemia. For the same molecule, the growth in the assay on MALME-3M melanoma is 103% (inactive); with MDA-MB-231 breast, 93.3% (inactive); with SF-268 CNS, 103% (inactive); in the assay on SF-295 CNS, 104% (inactive); with SF-539 CNS, 93.9% (inactive); in the assay on UACC-257 melanoma it was 93.8% (inactive). Also, the growth with M14 melanoma was 96.3% (inactive).

As to `CN(C)c1ccc(/C=C/c2nc3ccccc3c(=O)n2CC(=O)Nc2ccc(Cl)cc2)cc1`, the growth with NCI-H23 lung is 67.2% (inactive); in the assay on NCI-H226 lung, 2.45% (active); in the assay on NCI-H322M lung, 61.7% (inactive); in the assay on HOP-62 NSCLC it was 25.4% (inactive); in the assay on NCI-H460 lung it was 44.6% (inactive); in the assay on HOP-92 NSCLC, -13.6% (active). The growth in the assay on NCI-H522 lung is 77.9% (inactive); with A549/ATCC NSCLC it was 43.8% (inactive); in the assay with 786-0 renal, 27.8% (inactive); in the assay with COLO 205 colon, 57.3% (inactive); in the assay with DU-145 prostate it was 36.7% (inactive); in the assay on K-562 leukemia, 68.7% (inactive). Further, the growth with MALME-3M melanoma was 15.5% (inactive); with MDA-MB-231 breast, 35.1% (inactive); in the assay with SF-268 CNS it was 58.5% (inactive); in the assay with SF-295 CNS it was 27.9% (inactive); in the assay on SF-539 CNS, -63.6% (active); with UACC-257 melanoma, 78.7% (inactive). Also, the growth with M14 melanoma is 65.2% (inactive).

Turning to `CCOc1ccc(/C=N/NC(=O)Cn2nc(Cc3ccc([N+](=O)[O-])cc3)c3onc(C)c3c2=O)cc1`, the growth is 28.8% (inactive) with NCI-H23 lung; -21.1% (active) in the assay with NCI-H226 lung; 29.4% (inactive) in the assay with NCI-H322M lung; -17.3% (active) with HOP-62 NSCLC; -9.53% (active) in the assay on NCI-H460 lung; -44.6% (active) in the assay with HOP-92 NSCLC. Moreover, the growth was 47.6% (inactive) in the assay with NCI-H522 lung; -23.6% (active) with A549/ATCC NSCLC; -79.7% (active) in the assay with 786-0 renal; 53.7% (inactive) in the assay with COLO 205 colon; -15.2% (active) in the assay with DU-145 prostate; 62.5% (inactive) in the assay on K-562 leukemia. Further, the growth with MALME-3M melanoma was -2.13% (active); in the assay on MDA-MB-231 breast, -19.9% (active); with SF-268 CNS, -8.68% (active); with SF-295 CNS it was 1.32% (active); with SF-539 CNS it was -64.5% (active); with UACC-257 melanoma, 70.3% (inactive). Besides, the growth in the assay on M14 melanoma was 50.9% (inactive).

`Brc1ccc(N/N=C/c2c[nH]c3ccccc23)nc1`: the growth with NCI-H23 lung was 41.1% (inactive); in the assay with NCI-H226 lung it was 35.5% (inactive); in the assay with NCI-H322M lung it was 47.6% (inactive); in the assay on HOP-62 NSCLC it was 32% (inactive); with NCI-H460 lung, 9% (active); with HOP-92 NSCLC it was -28.4% (active). In addition, the growth is 24.9% (inactive) in the assay with NCI-H522 lung; 37.7% (inactive) with A549/ATCC NSCLC; 0.458% (active) in the assay on 786-0 renal; 48.8% (inactive) in the assay with COLO 205 colon; 37.7% (inactive) with DU-145 prostate; 11.7% (inactive) in the assay with K-562 leukemia. The growth with MALME-3M melanoma was 64.1% (inactive); in the assay on MDA-MB-231 breast, -26% (active); in the assay with SF-268 CNS it was 21.4% (inactive); in the assay on SF-295 CNS, 25.3% (inactive); with SF-539 CNS it was 21% (inactive); in the assay with UACC-257 melanoma, 70.8% (inactive). Besides, the growth in the assay on M14 melanoma is 14.3% (inactive).

Turning to `COc1ccc(/C=N/N=C(\C)c2ccc3c(c2)Nc2ccccc2S3)cc1O`, the growth with NCI-H23 lung was 35.9% (inactive); in the assay with NCI-H226 lung it was 49.2% (inactive); in the assay with NCI-H322M lung it was 71.2% (inactive); in the assay with HOP-62 NSCLC it was 80.1% (inactive); with NCI-H460 lung, 41.1% (inactive); with HOP-92 NSCLC it was 74.1% (inactive). Besides, the growth in the assay with NCI-H522 lung was 48.3% (inactive); with A549/ATCC NSCLC, 63.9% (inactive); in the assay on 786-0 renal, 73.9% (inactive); with COLO 205 colon, 99.9% (inactive); in the assay on DU-145 prostate, 62.7% (inactive); in the assay with K-562 leukemia, 25.7% (inactive). The growth was 55.1% (inactive) with MALME-3M melanoma; 65.3% (inactive) with MDA-MB-231 breast; 57.2% (inactive) in the assay on SF-268 CNS; 45.1% (inactive) in the assay on SF-295 CNS; 67.2% (inactive) with SF-539 CNS; 27.6% (inactive) with UACC-257 melanoma. Also, the growth in the assay on M14 melanoma was 49.3% (inactive).
